# High-throughput results: PubChem, several laboratories
# sPLA2-III inh: Blocks human group III sPLA2 activity. AID 743126. 370,000 compounds, 0.56% hits. Q9NZ20. QFRET BODIPY PC-A2 liposome hydrolysis, fluorescence. inhibition, % at 12.2 µM;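 active means inhibition above mean plus 3 SD of compounds lying within the high and low control bounds, cut at about 19% in these data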;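 further: 0% = median of test compound wells and 100% = no enzyme DMSO wells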
# UBC13 inh: inhibitors of human UBC13 polyubiquitin chain formation; P61088; TR-FRET; inhibition, % at 20 µM; 330,000 compounds, 0.47% hits; AID 485273; in the data active means inhibition above about 45%, passing the limit was not always enough
# Target sequence (P61088 whole entry, looked up): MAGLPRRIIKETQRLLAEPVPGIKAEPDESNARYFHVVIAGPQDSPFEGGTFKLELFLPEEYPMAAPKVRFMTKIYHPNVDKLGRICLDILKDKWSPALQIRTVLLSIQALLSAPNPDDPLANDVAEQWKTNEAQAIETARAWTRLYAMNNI
# SUMO HTRF inh: SUMOylation inhibition; P63279; AID 2006; 290,000 compounds, 0.36% hits; HTRF SUMOylation assay, SAE1/SAE2 + UBC9, in vitro; inhibition, % at 35 µM; in the data active means inhibition above about 50%, passing the limit was not always enough
# Target sequence (P63279 whole entry, looked up): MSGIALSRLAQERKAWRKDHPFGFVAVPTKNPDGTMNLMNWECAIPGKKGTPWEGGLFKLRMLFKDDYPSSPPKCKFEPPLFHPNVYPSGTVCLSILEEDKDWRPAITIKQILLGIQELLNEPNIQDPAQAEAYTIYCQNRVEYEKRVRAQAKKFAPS
# GRIN3A LBD mod: NR3A (human) ligand-binding domain modulation; NR3A LBD differential scanning fluorimetry, Tm shift; 0% = protein alone, 100% = glycine-bound protein; Tm shift relative to glycine control, % at 25 µM; 340,000 compounds, 2.5% hits;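 active means melting temperature shift of at least 10% of the positive control shift, at one fixed dose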
# Starred values were filed as active, the others as inactive; nt = no result given. A selection: hits, their analogues and other compounds. The true share with any hit is near 3.3%.
SMILES,sPLA2-III inh,UBC13 inh,SUMO HTRF inh,GRIN3A LBD mod
O=C(NCC(c1ccccc1)c1ccccc1)[C@H](Cc1c[nH]c2ccccc12)NC1(C(=O)NC2CCCCC2)CCN(Cc2ccccc2)CC1,-37,nt,nt,nt
COc1ccccc1CNC(=O)N1CCC(c2nc3ccc(Cl)cc3[nH]2)CC1,-3,nt,nt,nt
CCN(CC(=O)NCc1ccc(F)cc1)C(=O)COc1ccc2ccccc2c1,-3,8,-5,10*
Nc1ccccc1N=Nc1ccccc1N,10,-215,-3,23*
CC1CCN(S(=O)(=O)c2ccc(NC(=O)c3ccncc3)cc2)CC1,-2,-14,21,12*
COc1ccc(NC(=O)CSc2ncnc3c2sc2ccccc23)c(OC)c1,5,8,8,16*
O=[N+]([O-])c1cccc(/C=C/c2nc3ccc([N+](=O)[O-])cc3[nH]2)c1,-9,-2,16,16*
CCCCCC(=O)Nc1cc(N(C)C)nc2ccccc12,-2,-3,5,-2
O=C(Nc1ccc2nc3ccccc3nc2c1)c1ccc(Br)cc1,-13,-2,57*,0
C=CCN1C(=O)[C@@H](CC(=O)NCCCOC)[C@]2(C(=O)OCC)CCCCC/C=C/12,-2,nt,nt,nt
C[C@@H]1COc2cc(Br)ccc2S(=O)(=O)N1Cc1cn(Cc2ccc(C(F)(F)F)cc2)nn1,1,nt,nt,nt
CCCCOC(=O)c1ccc(NC(=O)c2c(OC)cccc2OC)cc1,-1,10,3,9
COC(=O)[C@@]12CCCCC3=C1N(CCC3)C(=O)[C@H]2CC(=O)N1CCC(c2ccccc2)CC1,13,nt,nt,nt
C=CCSc1nsc(NC(=O)Nc2ccc(F)cc2)n1,-23,0,-9,28*
CCCC(=O)Nc1ccc(C(=O)Nc2cc(C(F)(F)F)ccc2Cl)cc1,-7,2,11,-1
COc1ccc(-c2csc(NC(=O)c3ccccc3NS(=O)(=O)c3ccc(C)cc3)n2)cc1,-118,-9,44,29*
Cc1ccc([N+](=O)[O-])cc1S(=O)(=O)Nc1cccc(-c2ccc(N3CCCC3)nn2)c1,-42,-11,nt,12*
Cc1ccc2nc(-c3ccccc3)cn2c1,1,11,4,-1
CCc1cccc2c(C(=O)COC(=O)c3ccccc3)c[nH]c12,-11,10,-24,-8
CC(OC(=O)c1ccc(NS(=O)(=O)c2ccc3[nH]c(=O)[nH]c3c2)cc1)C(=O)Nc1ccc(Cl)cc1 (configuration not stated),-39,7,-18,15*
N#Cc1cc(-c2ccccc2)cn(Cc2c(Cl)cccc2Cl)c1=O,2,29,10,11*
O=C(NC(=S)Nc1nc(-c2ccc([N+](=O)[O-])cc2)cs1)c1ccco1,-6,-11,3,20*
CCOC(=O)[C@@]12CCCC3=C1N(CCC3)C(=O)[C@H]2CC(=O)NCc1ccccc1,2,nt,nt,nt
CN(CCCNC(=O)C1CCC(CNS(=O)(=O)c2ccccc2)CC1)Cc1ccccc1 (configuration not stated),-10,3,7,3
COC(=O)CC1Sc2ccccc2NC1=O (configuration not stated),1,2,2,14*
SMILES,sPLA2-III inh,UBC13 inh,SUMO HTRF inh,GRIN3A LBD mod
Oc1ccc(C=NNc2nc3ccccc3s2)c(O)c1,-32,nt,nt,38*
CSc1nc(/C=C2\C=Nc3ccccc32)c(O)n1C,4,-32,6,0
Oc1c(Br)cc(Br)cc1CNc1cnc2ccccc2c1,-17,-4,-7,24*
Cc1ccc(S(=O)(=O)N2c3ccccc3C[C@H]2CCC(=O)c2ccccc2)cc1,9,nt,nt,nt
O=C(Nc1ccc2ccccc2c1)c1cn(-c2ccccc2)nc1-c1cccs1,-9,-16,-11,25*
Cc1cccc2c1CC(C)(C)N=C2C1=C(O)CCCC1=O,4,-1,-16,14*
COc1ccc(Oc2nc(C(F)(F)F)nc3ccccc23)cc1,9,5,10,23*
COc1ccc(C(=O)n2cnc(N)n2)cc1,0,1,16,1
Cc1ccc(/C=N/NC(=O)c2nnn(-c3nonc3N)c2C(C)C)s1,0,-9,13,11*
CCCC1CCC2(CCCN2CCOC(=S)Nc2ccccc2OC)CC1 (configuration not stated),13,nt,nt,nt
Cc1ccc(NC(=S)NNC(=O)c2ccc(N3CCOCC3)c([N+](=O)[O-])c2)cc1Cl,17,-32,-61,19*
CC(=O)N[C@@H](C)CCc1ccc(Oc2ccc(OC(C)C)nc2)cc1,-3,nt,nt,nt
CCN1CCc2c(sc(NC(=O)Cc3ccccc3)c2C(N)=O)C1,10,-7,-7,0
COc1ccc2c(CCN3C(=O)c4ccccc4C3=O)c(-c3c(CCN4C(=O)c5ccccc5C4=O)c4ccccc4n3C(=O)OC(C)(C)C)[nH]c2c1,0,nt,nt,nt
O=C(Cc1cc(=O)oc2cc(O)ccc12)NCC1CCC(C(=O)O)CC1 (configuration not stated),5,24,55*,2
CCOc1ccccc1C(=O)N[C@H](C(=O)OCc1cc(=O)oc2cc(C)ccc12)C(C)C,-19,-7,-17,15*
CCCCN1CCS(=O)(=O)N(Cc2cn(Cc3cccc(Cl)c3)nn2)C(C(=O)OC)C1 (configuration not stated),2,nt,nt,nt
Cc1ccccc1/C=N/Nc1ccnc2cc(Cl)ccc12,-18,nt,-8,8
CCOc1cc(C(=S)N2CCOCC2)ccc1OC(=O)c1ccccc1,6,-10,15,-5
COc1cc(C(=O)Nc2ccc(O)cc2)ccc1OC(C)=O,1,10,15,32*
CC(/C=C/c1ccccc1F)=N\NC(=O)c1cccc(F)c1,-1,-8,11,22*
N#Cc1ccc(/C=C2\CC3(OC(=O)c4ccccc4)CCCN2C3)cc1 (configuration not stated),-3,nt,nt,nt
Cc1nn(-c2ccccc2)c(NC(=O)C(C)C)c(-c2ccccc2)c1=O,18,-1,-9,1
CC(=O)Oc1ccc(C(=O)Cc2ccc3ccccc3n2)c(O)c1C,-2,-32,10,12*
c1ccc2c(-c3nn[nH]n3)cccc2c1,-1,2,-8,12*
SMILES,sPLA2-III inh,UBC13 inh,SUMO HTRF inh,GRIN3A LBD mod
O=C(COc1ccc(Br)cc1)N1CCc2ccccc21,-2,1,14,12*
CC(=O)CC[C@@H]1CC[C@]2(CCCN(C(=O)c3ccno3)C2)O1,4,nt,nt,nt
CC1CCN(C2=NC(=O)N(c3ccc(Br)cc3)C(=O)C2)CC1,0,nt,nt,nt
CCOC(=O)c1c(N)sc2c1CCC(CC)C2 (configuration not stated),0,5,8,0
c1ccc(OC2CCN(c3ncnc4sccc34)CC2)cc1,-1,nt,nt,nt
O=C(NCCc1ccccc1)Nc1ccc(Cl)cc1,6,-6,-6,16*
O=C(Nc1ccc(Cl)c(-c2nc3ccccc3[nH]2)c1)c1ccc2c(c1)OCO2,-15,7,-26,0
Cc1ccc(S(=O)(=O)NCC(=O)OCC(=O)N2N=C(c3ccc(Cl)cc3)CC2c2ccco2)cc1C (configuration not stated),-11,-11,-24,31*
